Assay outcomes deposited in PubChem by National Center for Advancing Translational Sciences (NCATS).
The list is not random: actives were taken first. Their share in the collection is about 2.4%.
Pol iota inh = qHTS for Inhibitors of Polymerase Iota. Potency, µM (series often up to 115 µM), hits mostly inhibitors. 1% of 390,000 active. AID 588590, 2011. DNA polymerase iota (Homo sapiens), Q9UNA4. Pol iota fluorescent replication assay, 10 min
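Fluorescent replication assay read twice, at 0 min and 10 min after adding 50 nM (final) substrate. Enzyme (10 nM) and compounds were first incubated 15 min at room temperature; enzyme-free buffer wells were negative controls.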
POLH inh = qHTS for Inhibitors of Polymerase Eta. DNA polymerase eta (Homo sapiens), Q9Y253. recombinant Pol eta, fluorescent DNA replication assay. Potency, µM (series often up to 114 µM), actives largely listed as inhibitors. 1.2% of 390,000 active
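Pol eta at 10 nM preincubated with compounds 15 min at room temperature; reaction started with fluorescent substrate (50 nM final) and read kinetically at 0 and 10 min.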
WRN helicase inh = qHTS for Inhibitors of WRN Helicase. Bifunctional 3'-5' exonuclease/ATP-dependent helicase WRN (Homo sapiens), Q14191. WRN helicase unwinding, fluorescent forked duplex, kinetic. Potency, µM (highest dose often 114 µM), usual class: inhibitors. 0.46% of 360,000 active; further: nearly all actives have a fitted effect of over 55% in size
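WRN at 20 nM final preincubated with compound 15 min at room temperature; reaction started with 100 nM fluorophore/quencher forked duplex oligonucleotide and 2 mM ATP final. Unwinding followed kinetically by red fluorescence (ex 525, em 598 nm).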
Pol beta inh = qHTS Assay for Inhibitors of DNA Polymerase Beta; P06746; Pol beta primer extension/strand displacement, fluorescence kinetic; Potency, µM (series often up to 114 µM), actives largely listed as inhibitors; 1.3% of 340,000 active
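Human Pol beta at 10 nM; strand-displacement substrate 50 nM final. Compound exposure 15 min at room temperature before start, reaction 10 min at room temperature.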
FEN1 inh = qHTS Assay for the Inhibitors of Human Flap endonuclease 1 (FEN1); 0.35% of 390,000 active; Potency, µM (highest dose often 114 µM), actives largely listed as inhibitors; Recombinant FEN1 flap cleavage, fluorescence, 15 min; P39748; AID 588795, 2011; further: nearly all actives have a fitted effect of over 65% in size
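With each library titrated from low to high concentration, compounds met 10 nM FEN1 for 15 min at room temperature before 50 nM substrate was added; readings at 0 and 15 min fed four-parameter Hill curve fits.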
POLK inh = qHTS for Inhibitors of Polymerase Kappa. purified Pol kappa, fluorescent DNA synthesis assay, 10 min. Potency, µM (top dose mostly 107 µM), hits mostly inhibitors. 0.53% of 400,000 active. AID 588579, 2011
Target sequence (Q9UBT6 whole entry, looked up): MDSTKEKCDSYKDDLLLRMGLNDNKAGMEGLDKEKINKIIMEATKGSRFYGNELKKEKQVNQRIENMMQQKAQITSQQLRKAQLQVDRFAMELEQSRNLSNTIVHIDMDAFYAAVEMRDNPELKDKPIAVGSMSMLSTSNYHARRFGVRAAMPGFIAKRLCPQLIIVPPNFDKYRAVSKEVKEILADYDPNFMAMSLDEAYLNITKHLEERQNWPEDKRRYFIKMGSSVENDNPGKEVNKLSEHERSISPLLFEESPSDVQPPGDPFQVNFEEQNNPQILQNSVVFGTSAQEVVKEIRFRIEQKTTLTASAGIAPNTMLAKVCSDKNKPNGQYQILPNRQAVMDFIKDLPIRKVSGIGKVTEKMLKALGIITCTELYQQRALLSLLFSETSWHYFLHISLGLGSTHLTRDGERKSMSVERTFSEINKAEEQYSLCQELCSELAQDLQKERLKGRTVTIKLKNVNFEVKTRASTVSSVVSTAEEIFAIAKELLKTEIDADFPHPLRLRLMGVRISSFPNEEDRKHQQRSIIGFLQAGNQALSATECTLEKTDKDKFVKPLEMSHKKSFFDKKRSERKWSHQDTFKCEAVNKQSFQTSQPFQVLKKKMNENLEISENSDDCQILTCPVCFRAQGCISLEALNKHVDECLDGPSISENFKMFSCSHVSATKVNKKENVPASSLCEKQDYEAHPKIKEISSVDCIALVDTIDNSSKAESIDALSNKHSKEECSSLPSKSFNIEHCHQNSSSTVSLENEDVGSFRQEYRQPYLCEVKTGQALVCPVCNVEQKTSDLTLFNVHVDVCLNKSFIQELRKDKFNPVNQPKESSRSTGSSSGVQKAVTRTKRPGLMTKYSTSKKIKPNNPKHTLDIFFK
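Kinetic fluorescence readout at 0 and 10 min followed reaction start with substrate at 50 nM final. Beforehand, enzyme (10 nM Pol kappa) stood 15 min with compound at room temperature; buffer-only wells were negative controls.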
Hits are given with their value; - = inactive; ? = inconclusive; . = no result shown; [ ] = dose if it differs, or a comment. The call rests on the fitted dose curve; in most records, active means well fitted curve in the direction sought with a large enough effect; inconclusive means small, poorly fitted or top-dose-only effect, or another doubt; inactive means no such curve, though single readings can be large; an effect the other way counts as inactive or inconclusive.

SMILES	Pol iota inh	POLH inh	WRN helicase inh	Pol beta inh	FEN1 inh	POLK inh
CC(C)Oc1ccc(CNC(=O)C2CCCN(S(=O)(=O)c3ccc4c(ccn4C)c3)C2)cc1 (stereo unspecified)	-	-	.	-	-	-
Cn1c(=O)oc2cc(S(=O)(=O)N3CCCC(C(=O)N4CCN(c5cccc(Cl)c5)CC4)C3)ccc21 (stereo unspecified)	-	-	.	-	-	-
O=c1c2ccccc2nc(/C=C/c2ccc(O)c(O)c2)n1-c1ccccc1	?	17.8µM	-[11.6 µM]	?	-	-
O=C(CSc1nc(-c2cccs2)nc2cc(=O)[nH]n12)Nc1ccc(F)cc1	?	-	.	-	-	-
COP(=O)(OC)/C(C=O)=N/Nc1ccc([N+](=O)[O-])cc1	-	-	-	22.4µM	-	-
CCCCCCCC/C=C\CCCCCCCC(=O)OC[C@@H](COP(O)(O)=S)OC	.	.	.	.	.	16.8µM
CN1CCc2cc3c(c4c2C1Cc1ccccc1-4)OCO3 (stereo unspecified)	?	-	-[11.6 µM]	15.8µM	?	-
CC(=O)c1cccc(NC(=O)c2noc3c2CSc2ccccc2-3)c1	-	-	.	-	-	-
Fc1ccc(C(OCCN2CCN(C/C=C/c3ccccc3)CC2)c2ccc(F)cc2)cc1	.	.	.	.	.	-[19.4 µM]
COc1cc(/C=C/c2nc3ccccc3c(=O)n2-c2cccc(O)c2)ccc1O	17.8µM	?	?	?	?	?
COc1cc(/C=C/c2nc3ccccc3c(=O)n2-c2ccccc2O)ccc1O	-	-	-	-	-	-
CCc1ccc(-n2nc(C)c3c(C(=O)NCCc4ccc(OC)c(OC)c4)cc(C)nc32)cc1	-	?	.	-	-	-
C=CCc1cc(C=C2C(=O)NC(=O)NC2=O)cc(OC)c1OCc1ccc(C(=O)O)cc1	?	50.1µM	-	?	?	-
Cc1cc(C)cc(Oc2nc3ccccn3c(=O)c2/C=C(\C#N)c2nc3ccccc3s2)c1	-	?	.	?	-	-
O=[N+]([O-])c1cc(-c2ccc([As](=O)(O)O)cc2)ccc1[As](=O)(O)O	.	.	.	20µM	.	.
CCOc1ccc(NC(=O)CSc2oc(-c3ccccc3)nc2S(=O)(=O)c2ccc(Cl)cc2)cc1	-	-	.	?	-	-
O=c1[nH]c(O)c(N=Nc2ccc(S(=O)(=O)N3CCOCC3)cc2)c(=O)[nH]1	-	-	-	?	-	-
CC/C(=C\C=C\[C@@H]1C=C[C@@H]2CCC[C@H]2[C@@H]1C(=O)c1ccc[nH]1)[C@@H]1O[C@@H]([C@@H](C)C(=O)O)CC[C@@H]1C	?	89.1µM	-	?	-	?
CCOc1ccccc1N1C(=O)NC(=O)/C(=C/c2ccc3c4c(cccc24)CC3)C1=O	-	?	50.1µM	-	-	-
Cc1cc(C=C2C(=O)NC(=S)NC2=O)c(C)n1-c1ccc2c(c1)OCO2	20µM	20µM	?	89.1µM	-	79.4µM
CCC(Sc1ccccc1)C(=O)OC1CC2CCC(C1)N2C (stereo unspecified)	.	.	.	.	.	-[19.4 µM]
Cc1cccn2c(=O)c(/C=C(\C#N)c3nc4ccccc4s3)c(Oc3ccc(F)cc3)nc12	?	79.4µM	.	?	?	-
COc1ccc(C[C@@H]2c3cc(O)c(OC)cc3CCN2C)cc1O	-	-	-	-	-	-
C[C@H](N)Cc1ccccc1	.	.	.	.	.	-[19.4 µM]
CN1CCc2cc3c(cc2[C@@H]1O)OCO3	.	.	.	.	.	-[12 µM]
SMILES	Pol iota inh	POLH inh	WRN helicase inh	Pol beta inh	FEN1 inh	POLK inh
COc1cc2c(cc1O)[C@@H]1Cc3ccc(OC)c(O)c3CN1CC2	10µM	?	-	.	?	-
COC(=O)C1=C(C(=O)OC)C2OC1c1cc3ccccc3cc12	-	-	39.8µM	.	-	-
O=c1[nH]c(=S)[nH]c(O)c1N=Nc1ccc(S(=O)(=O)N2CCOCC2)cc1	?	50.1µM	-[11.6 µM]	?	-	-
CCCNc1nc(-c2cc(C(=O)Nc3ccccc3)on2)cc(C(C)C)n1	-	-	-	.	?	-
O=c1[nH]c(=S)[nH]c(O)c1N=Nc1cc(S(=O)(=O)Nc2ccc(Cl)cc2)ccc1Cl	?	79.4µM	-	.	?	-
O=C(N/N=C/C1C(=O)NC(=S)N(c2ccccc2)C1=O)c1cc(Br)c(O)c(Br)c1 (stereo unspecified)	?	?	79.4µM	?	-	?
O=C(NNc1c(F)c(F)cc(F)c1F)c1cc2ccccc2oc1=O	-	-	-	-	-	-
COC(=O)C(O)C(O)(CCC(C)C)C(=O)OC1C(OC)=CC23CCCN2CCc2cc4c(cc2C13)OCO4 (stereo unspecified)	.	.	.	.	.	-
CCN1C(=O)C(=Cc2cc(C)n(C3CC3)c2C)C(=O)N(CC)C1=S	-	-	-	-	-	-
CCn1c(=O)oc2cc(NC(=O)CCl)ccc21	-	-	-	-	-	-
COC(=O)C1=C(c2ccc3ccccc3c2)C[C@@H]2CC[C@H]1N2C	-	-	-	.	-	-
O=C(N/N=C/c1c(O)n(C2CCCCC2)c(=S)[nH]c1=O)c1ccccc1	-	-	-	-	-	-
COP(=O)(OC)C(Nc1ccc([N+](=O)[O-])cc1)c1ccccc1 (stereo unspecified)	-	-	-	-	-	-
COc1cccc(N2C(=O)NC(=O)/C(=C/c3ccc4c5c(cccc35)CC4)C2=O)c1	.	.	.	-	.	.
CCN1C(=O)C(=Cc2ccc(C)s2)C(=O)N(CC)C1=S	-	25.1µM	?	?	-	-
Cc1cc2c(cc1C)-n1c(-c3ccccc3)c3c(=O)n(C)c(=O)n(C)c3c1C(c1ccco1)N2 (stereo unspecified)	-	-	.	?	-	-
Cc1ccc(NC2C(=O)NC(=O)NC2=O)cc1	0.708µM	79.4µM	-	.	-	-
Cc1ccc(C2NC(=S)NC(c3ccc(C)cc3)C23C(=O)NC(=O)NC3=O)cc1 (stereo unspecified)	-	-	-	-	-	-
O=C1NC(=O)C(Nc2ccccc2)C(=O)N1	3.16µM	-	-[11.6 µM]	.	-	-
CNS(=O)(=O)c1ccc(-c2ccc(C=C3C(=O)NC(=O)NC3=O)o2)cc1	22.4µM	-	?	?	?	-
CC(C)CC(=O)Nc1ccc(C(=O)Cn2c(=O)oc3ccccc32)cc1	?	-	-	20µM	-	-
CCc1ccccc1NC(=O)Nc1cc(C(=O)NCc2ccc(C(C)C)cc2)ccc1N1CCCC1	-	-	.	-	-	-
CCC(C)c1ccc(N2C(=O)NC(=O)/C(=C/c3cccn3CCOc3ccc(C)cc3)C2=O)cc1 (stereo unspecified)	35.5µM	-	-[11.6 µM]	-	-	-
